Test results taken from the supplement of paper PMC10849652.
About 8,800 targets were measured; listed, in parts, are those with a hit and a random draw of the rest. About 0.5% of all pairs of compound and target were hits. A number with no mark means an inactive call.

Legend:
Assay in all cases: log2 fold change, soluble protein after heating vs DMSO (PISA); higher = thermal stabilisation; K562 lysate, 10 uM; active = over 0.2 and 3.5 SD of the protein, either way, in both replicates (recomputed)
[1] = compound: CS(=O)(=O)CCNCc1ccc(-c2ccc3ncnc(Nc4ccc(OCc5cccc(F)c5)c(Cl)c4)c3c2)o1 [lapatinib]
Procedure, shortened: (§1)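 Log-two fold change in thermal stability relative to solvent controls is reported from duplicates. For each sample, crude K562 extract from dounce-homogenised pellets in PBS pH 7.4 with 1 mM MgCl2, at 1 mg/mL protein, was treated with 10 μM compound for 30 min. Aliquots heated for 3 min across 48°C-58°C were pooled, brought to 0.5% NP-40 at 4°C and cleared at 21,000xg for 90 min. The supernatant was quantified by TMTpro 16plex LC-MS/MS with channel sums equalised.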

[2] = compound: CS(=O)(=O)N1CCN(Cc2cc3nc(-c4cccc5[nH]ncc45)nc(N4CCOCC4)c3s2)CC1 [pictilisib]
Procedure, shortened: as §1

[3] = compound: C[C@@H](Oc1cc(-c2cnn(C3CCNCC3)c2)cnc1N)c1c(Cl)ccc(F)c1Cl [crizotinib]
Procedure, shortened: as §1

[4] = compound: C[C@H](C1=CC=C(C=C1)C(=O)NC2=C3C=CNC3=NC=C2)N
Procedure, shortened: as §1

[5] = compound: C[C@H](Nc1ncnc2nc[nH]c12)c1cc2cccc(Cl)c2c(=O)n1-c1ccccc1 [duvelisib]
Procedure, shortened: as §1

[6] = compound: Cc1cc(Nc2cc(CN3CCOCC3)c3nc(C)c(Cc4ccc(Cl)cc4F)n3n2)n[nH]1 [gandotinib]
Procedure, shortened: as §1

[7] = compound: Cc1cc(Nc2cc(N3CCN(C)CC3)nc(Sc3ccc(NC(=O)C4CC4)cc3)n2)n[nH]1 [tozasertib]
Procedure, shortened: as §1

[8] = compound: Cc1ccc(-n2nc(C(C)(C)C)cc2NC(=O)Nc2ccc(OCCN3CCOCC3)c3ccccc23)cc1 [doramapimod]
Procedure, shortened: as §1

[9] = compound: Cc1ccc(NC(=O)c2ccc(CN3CC[C@H](N(C)C)C3)c(C(F)(F)F)c2)cc1Nc1nccc(-c2cncnc2)n1 [bafetinib]
Procedure, shortened: as §1

[10] = compound: Cc1cccc(CC(=O)N2CCc3c2ccc(-c2cn(C)c4ncnc(N)c24)c3F)n1
Procedure, shortened: as §1

Chain of UniProt O00221 (O00221 whole entry, looked up): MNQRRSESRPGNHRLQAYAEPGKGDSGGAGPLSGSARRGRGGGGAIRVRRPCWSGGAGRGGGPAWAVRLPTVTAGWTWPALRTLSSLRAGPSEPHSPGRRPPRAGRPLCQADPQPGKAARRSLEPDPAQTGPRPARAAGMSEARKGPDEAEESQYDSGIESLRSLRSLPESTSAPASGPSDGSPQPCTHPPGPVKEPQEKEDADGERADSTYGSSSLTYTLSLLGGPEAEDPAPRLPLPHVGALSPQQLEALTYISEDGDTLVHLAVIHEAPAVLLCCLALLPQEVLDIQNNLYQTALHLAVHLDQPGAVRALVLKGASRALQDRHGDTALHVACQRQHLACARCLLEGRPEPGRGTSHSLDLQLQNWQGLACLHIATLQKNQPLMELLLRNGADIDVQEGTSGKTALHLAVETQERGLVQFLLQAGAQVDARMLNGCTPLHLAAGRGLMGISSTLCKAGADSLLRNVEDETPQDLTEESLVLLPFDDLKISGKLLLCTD
Chain of UniProt P35749 (P35749 whole entry, looked up): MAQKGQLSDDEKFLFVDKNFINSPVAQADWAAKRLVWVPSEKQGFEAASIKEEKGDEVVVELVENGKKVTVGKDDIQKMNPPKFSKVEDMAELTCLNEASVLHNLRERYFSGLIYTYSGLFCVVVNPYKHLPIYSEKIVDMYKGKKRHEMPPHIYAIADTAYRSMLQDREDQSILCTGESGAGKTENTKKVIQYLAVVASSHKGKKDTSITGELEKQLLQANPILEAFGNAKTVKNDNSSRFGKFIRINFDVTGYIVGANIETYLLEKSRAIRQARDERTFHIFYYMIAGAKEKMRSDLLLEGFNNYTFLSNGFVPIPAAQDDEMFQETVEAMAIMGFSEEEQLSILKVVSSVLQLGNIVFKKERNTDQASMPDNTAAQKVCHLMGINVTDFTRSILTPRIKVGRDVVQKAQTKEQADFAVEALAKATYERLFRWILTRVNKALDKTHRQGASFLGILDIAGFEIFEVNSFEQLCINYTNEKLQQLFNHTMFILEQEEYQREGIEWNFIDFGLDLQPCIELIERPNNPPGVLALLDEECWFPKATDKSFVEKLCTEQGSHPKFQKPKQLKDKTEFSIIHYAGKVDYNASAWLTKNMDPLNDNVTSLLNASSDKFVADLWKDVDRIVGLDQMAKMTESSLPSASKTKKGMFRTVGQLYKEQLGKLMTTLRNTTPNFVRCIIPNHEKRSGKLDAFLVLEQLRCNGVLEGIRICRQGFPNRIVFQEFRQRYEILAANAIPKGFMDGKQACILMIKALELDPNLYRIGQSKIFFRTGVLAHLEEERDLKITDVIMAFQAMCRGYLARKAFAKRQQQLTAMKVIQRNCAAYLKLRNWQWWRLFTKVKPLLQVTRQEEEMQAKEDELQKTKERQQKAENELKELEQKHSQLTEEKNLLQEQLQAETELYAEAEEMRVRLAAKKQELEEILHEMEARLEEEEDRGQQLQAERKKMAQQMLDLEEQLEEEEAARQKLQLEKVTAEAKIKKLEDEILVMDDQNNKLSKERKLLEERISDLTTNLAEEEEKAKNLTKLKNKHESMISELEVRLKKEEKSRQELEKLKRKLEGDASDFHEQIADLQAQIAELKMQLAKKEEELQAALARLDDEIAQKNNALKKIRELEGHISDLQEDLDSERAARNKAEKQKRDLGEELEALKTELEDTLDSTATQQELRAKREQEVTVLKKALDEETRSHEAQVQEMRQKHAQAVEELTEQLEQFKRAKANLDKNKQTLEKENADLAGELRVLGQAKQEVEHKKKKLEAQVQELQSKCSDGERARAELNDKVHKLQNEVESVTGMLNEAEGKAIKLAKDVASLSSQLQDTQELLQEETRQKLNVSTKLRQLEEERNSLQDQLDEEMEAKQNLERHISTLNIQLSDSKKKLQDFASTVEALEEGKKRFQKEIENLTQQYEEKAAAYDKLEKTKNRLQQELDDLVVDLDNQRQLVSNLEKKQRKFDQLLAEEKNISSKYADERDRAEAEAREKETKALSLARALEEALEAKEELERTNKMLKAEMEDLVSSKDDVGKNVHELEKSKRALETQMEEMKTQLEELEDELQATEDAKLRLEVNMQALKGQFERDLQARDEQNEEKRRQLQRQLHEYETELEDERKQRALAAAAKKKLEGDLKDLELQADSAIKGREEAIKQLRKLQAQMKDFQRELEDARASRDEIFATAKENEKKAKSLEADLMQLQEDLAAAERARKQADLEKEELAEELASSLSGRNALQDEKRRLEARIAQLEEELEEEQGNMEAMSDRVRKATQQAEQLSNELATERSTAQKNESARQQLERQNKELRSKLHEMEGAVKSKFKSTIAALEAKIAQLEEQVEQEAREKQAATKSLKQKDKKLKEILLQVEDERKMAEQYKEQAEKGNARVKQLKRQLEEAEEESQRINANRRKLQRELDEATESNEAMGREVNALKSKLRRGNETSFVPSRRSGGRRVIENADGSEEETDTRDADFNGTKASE
Chain of UniProt Q147X3 (Q147X3 whole entry, looked up): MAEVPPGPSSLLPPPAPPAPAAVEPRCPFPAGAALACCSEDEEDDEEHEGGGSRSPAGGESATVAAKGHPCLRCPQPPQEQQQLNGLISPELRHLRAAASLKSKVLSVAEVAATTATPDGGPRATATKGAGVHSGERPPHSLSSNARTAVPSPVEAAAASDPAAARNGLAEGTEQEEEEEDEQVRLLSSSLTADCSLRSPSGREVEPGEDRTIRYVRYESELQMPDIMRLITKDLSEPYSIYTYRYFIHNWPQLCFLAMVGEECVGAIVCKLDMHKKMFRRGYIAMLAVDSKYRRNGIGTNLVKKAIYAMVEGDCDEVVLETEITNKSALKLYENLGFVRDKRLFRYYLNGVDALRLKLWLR
Chain of UniProt O76041 (O76041 whole entry, looked up): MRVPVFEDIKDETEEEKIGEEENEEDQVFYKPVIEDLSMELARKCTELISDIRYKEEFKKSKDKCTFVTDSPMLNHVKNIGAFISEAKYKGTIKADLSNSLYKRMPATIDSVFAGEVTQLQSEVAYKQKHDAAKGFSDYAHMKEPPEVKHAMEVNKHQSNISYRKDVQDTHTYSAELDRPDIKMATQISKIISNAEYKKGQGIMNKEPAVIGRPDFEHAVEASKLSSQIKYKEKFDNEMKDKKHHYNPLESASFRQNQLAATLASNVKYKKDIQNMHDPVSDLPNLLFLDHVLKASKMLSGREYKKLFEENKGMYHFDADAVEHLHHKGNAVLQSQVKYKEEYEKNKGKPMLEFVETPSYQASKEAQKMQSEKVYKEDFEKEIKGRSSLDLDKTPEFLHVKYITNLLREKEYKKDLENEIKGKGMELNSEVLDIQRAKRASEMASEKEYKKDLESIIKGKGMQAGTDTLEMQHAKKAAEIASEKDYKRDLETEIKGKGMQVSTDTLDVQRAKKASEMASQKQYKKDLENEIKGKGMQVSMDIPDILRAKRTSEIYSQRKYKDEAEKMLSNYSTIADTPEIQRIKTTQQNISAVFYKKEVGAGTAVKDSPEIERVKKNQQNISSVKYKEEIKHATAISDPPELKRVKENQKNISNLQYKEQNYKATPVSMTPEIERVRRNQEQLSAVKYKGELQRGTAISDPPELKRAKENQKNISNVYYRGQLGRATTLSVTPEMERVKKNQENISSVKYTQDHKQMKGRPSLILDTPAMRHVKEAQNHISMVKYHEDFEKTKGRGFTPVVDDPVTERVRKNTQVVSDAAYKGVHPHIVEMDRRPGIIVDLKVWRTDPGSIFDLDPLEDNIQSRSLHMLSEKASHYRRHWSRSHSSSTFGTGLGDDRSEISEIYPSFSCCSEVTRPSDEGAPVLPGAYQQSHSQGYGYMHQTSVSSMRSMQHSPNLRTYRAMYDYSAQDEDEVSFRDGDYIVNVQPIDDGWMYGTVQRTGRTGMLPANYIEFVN
Chain of UniProt Q08J23 (Q08J23 whole entry, looked up): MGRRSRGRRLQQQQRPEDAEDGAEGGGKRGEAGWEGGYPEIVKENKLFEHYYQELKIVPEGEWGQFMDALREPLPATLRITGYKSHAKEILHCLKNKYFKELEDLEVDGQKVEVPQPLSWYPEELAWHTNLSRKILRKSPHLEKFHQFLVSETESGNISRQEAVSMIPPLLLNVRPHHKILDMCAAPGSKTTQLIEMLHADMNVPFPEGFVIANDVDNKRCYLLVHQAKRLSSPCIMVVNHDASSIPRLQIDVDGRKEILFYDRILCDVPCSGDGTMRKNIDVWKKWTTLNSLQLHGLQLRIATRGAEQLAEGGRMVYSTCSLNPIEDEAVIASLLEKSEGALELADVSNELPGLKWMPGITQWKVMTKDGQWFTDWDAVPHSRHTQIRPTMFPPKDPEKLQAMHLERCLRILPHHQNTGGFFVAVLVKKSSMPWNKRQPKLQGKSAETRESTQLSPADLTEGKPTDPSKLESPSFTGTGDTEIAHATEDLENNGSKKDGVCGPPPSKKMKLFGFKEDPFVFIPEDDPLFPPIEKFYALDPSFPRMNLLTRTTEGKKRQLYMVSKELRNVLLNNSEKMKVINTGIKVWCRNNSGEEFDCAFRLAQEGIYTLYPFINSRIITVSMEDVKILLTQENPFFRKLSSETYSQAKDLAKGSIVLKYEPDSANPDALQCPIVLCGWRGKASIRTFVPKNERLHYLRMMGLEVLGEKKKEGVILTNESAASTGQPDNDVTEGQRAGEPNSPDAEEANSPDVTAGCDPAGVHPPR
Chain of UniProt Q9Y314 (Q9Y314 whole entry, looked up): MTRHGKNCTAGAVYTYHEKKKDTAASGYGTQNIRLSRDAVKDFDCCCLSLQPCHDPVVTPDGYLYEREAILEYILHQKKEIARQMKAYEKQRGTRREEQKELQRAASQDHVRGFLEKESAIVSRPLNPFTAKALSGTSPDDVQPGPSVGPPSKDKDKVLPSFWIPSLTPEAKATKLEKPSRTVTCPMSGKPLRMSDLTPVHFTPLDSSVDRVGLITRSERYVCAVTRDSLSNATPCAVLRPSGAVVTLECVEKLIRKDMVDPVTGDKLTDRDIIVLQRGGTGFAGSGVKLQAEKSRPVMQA
Chain of UniProt O60829 (O60829 whole entry, looked up): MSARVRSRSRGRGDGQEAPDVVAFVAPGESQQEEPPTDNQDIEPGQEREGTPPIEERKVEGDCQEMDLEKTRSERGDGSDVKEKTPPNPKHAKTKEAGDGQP

Target	log2 fold change [1]	log2 fold change [2]	log2 fold change [3]	log2 fold change [4]	log2 fold change [5]	log2 fold change [6]	log2 fold change [7]	log2 fold change [8]	log2 fold change [9]	log2 fold change [10]
NUP93 (UniProt Q8N1F7)	-0.011	-0.029	-0.03	-0.027	-0.03	-0.158	0.015	0.022	-0.054	0.07
NAT1 (UniProt P18440)	0.026	0.111	-0.227	-0.089	0.006	0.004	-0.048	0.058	0.006	0.083
PAXBP1 (UniProt Q9Y5B6)	0.002	-0.077	-0.027	-0.037	-0.008	-0.029	0.012	0.038	-0.024	0.002
MYO1D (UniProt O94832)	0.014	-0.051	-0.035	0.016	-0.028	-0.072	0.01	0.011	-0.041	-0.005
MYH11 isoform 2 (UniProt P35749)	0.075	-0.002	0.054	0.279 (active)	0.055	-0.004	0.031	-0.044	0.303	-0.018
NR2C2 isoform 2 (UniProt P49116)	-0.014	-0.025	-0.004	0.064	-0.014	-0.079	-0.005	-0.004	0.145	-0.025
NEBL (UniProt O76041)	0.054	-0.046	0.09	0.106	0.023	-0.204	0.01	-0.006	-0.037	-0.076
NMRAL1 (UniProt Q9HBL8)	-0.003	0.105	-0.017	0.695 (active)	0.08	-0.01	-0.051	0.036	0.005	0.011
MTHFD1, A0A384N5Y3	-0.008	-0.003	-0.064	0.04	0.015	-0.087	0.028	0.043	-0.041	-0.025
NCAPD2 (UniProt Q15021)	-0.033	0.001	-0.049	-0.003	0.014	-0.115	-0.006	0.011	-0.036	0.029
MYCBP (UniProt Q99417)	0.01	-0.052	0.003	-0.498 (active)	0.02	0.105	0.028	0.008	-0.018	0.182
NTPCR (UniProt Q9BSD7)	-0.003	-0.028	-0.071	0.031	-0.003	-0.094	-0.028	0.011	-0.044	-0.052
NOSIP (UniProt Q9Y314)	-0.03	-0.042	-0.026	0.02	-0.004	0.017	-0.053	0.013	-0.003	0.038
NT5DC2 isoform 2 (UniProt Q9H857)	-0.036	-0.019	0.004	-0.018	-0.01	0.021	-0.019	-0.029	-0.027	-0.027
NOC2L (UniProt Q9Y3T9)	-0.049	-0.012	-0.077	-0.004	-0.074	-0.037	-0.015	0.03	-0.137	0.09
MSI2 (UniProt Q96DH6)	0	-0.057	0.036	0.024	-0.052	-0.031	0.01	-0.23 (active)	-0.066	0.07
PANK1 (UniProt Q8TE04)	-0.008	0.151	-0.018	0.106	0.099	-0.31 (active)	0.069	0.041	-0.062	-0.253
NELFA (UniProt Q9H3P2)	-0.031	0.021	0.018	0.06	-0.018	-0.079	0.048	0.022	-0.048	-0.003
MRPS18A isoform 2 (UniProt Q9NVS2)	0.005	-0.046	-0.02	0.262	-0.133	-0.164	0.043	-0.005	0	-0.226
NIPBL (UniProt Q6KC79)	-0.03	-0.081	-0.034	0.039	0	-0.094	-0.005	0.033	0.001	0.016
NCOR1 (UniProt O75376)	0.046	-0.028	0.018	0.031	-0.022	-0.03	-0.009	-0.034	-0.028	0.006
NFKBIE (UniProt O00221)	0.03	0.002	-0.027	0.066	0.03	-0.02	0.07	0.031	0.012	0.096
PAFAH1B3 (UniProt Q15102)	-0.034	-0.024	-0.01	-0.016	-0.024	-0.001	0.054	0	0.048	-0.001
MRPL58 (UniProt Q14197)	0.035	-0.034	-0.063	0.365 (active)	-0.034	-0.009	0.045	-0.026	-0.03	-0.119
NSUN2 (UniProt Q08J23)	-0.009	-0.006	-0.024	0.072	-0.005	-0.05	-0.011	-0.009	-0.038	-0.007
NARF (UniProt Q9UHQ1)	-0.027	0.01	0.032	0.001	0.029	0.008	0.02	0.012	-0.008	-0.04
PANK4 (UniProt Q9NVE7)	-0.019	-0.037	-0.052	-0.049	-0.009	0.125	0.001	-0.001	-0.06	0.022
NAA30 (UniProt Q147X3)	-0.021	-0.028	-0.01	-0.025	-0.037	0.012	0.015	-0.028	0.042	0.06
PAGE4 (UniProt O60829)	-0.012	-0.05	-0.028	0.344 (active)	0.091	-0.102	-0.023	0.11	-0.004	-0.134
